Data as given in PubChem BioAssay (Tox21).
Several values for one entry are separate records, joined by “and”; a condition that tells them apart may be missing. Equal entries are not always repeated. Inconclusive results are not listed. More than one record can exist for a structure, and the calls need not agree. Activity calls are given as the source filed them. Unless noted, calls follow the shape of the dose curve; as a rule, active = well fitted curve in the direction sought with a large enough effect in the repeat runs; inconclusive = weak or mixed curves; inactive = no such curve, though single readings can be large; an effect the other way counts as inactive or inconclusive.

Tests used:
[1] = qHTS assay to identify small molecule antagonists of the glucocorticoid receptor (GR) signaling pathway - cell viability counter screen (AID 720693); also: nearly all actives have a fitted effect of over 55% in size
[2] = qHTS assay for identifying genotoxic compounds that show differential cytotoxicity against isogenic chicken DT40 cell lines with known DNA damage response pathways - wild type cell line (AID 743012); also: nearly all actives have a fitted effect of over 60% in size; also: potency is read from the fitted curve at half-maximal effect
Method in brief: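 Viability of DNA repair-proficient chicken DT40 cells was assessed by CellTiter-Glo luminescence following 40 h compound exposure at 37 C/5% CO2.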

[3] = qHTS assay for identifying genotoxic compounds that show differential cytotoxicity against isogenic chicken DT40 cell lines with known DNA damage response pathways - Rev3 mutant cell line (AID 743014); also: nearly all actives have a fitted effect of over 55% in size; also: potency is read from the fitted curve at half-maximal effect
[4] = qHTS assay for identifying genotoxic compounds that show differential cytotoxicity against isogenic chicken DT40 cell lines with known DNA damage response pathways - Rad54/Ku70 mutant cell line (AID 743015); also: nearly all actives have a fitted effect of over 60% in size; also: potency is read from the fitted curve at half-maximal effect
[5] = qHTS assay to identify small molecule antagonists of the androgen receptor (AR) signaling pathway - cell viability counter screen (AID 743033; also: nearly all actives have a fitted effect of over 45% in size; also: potency is read from the fitted curve at half-maximal effect)
[6] = qHTS assay to identify small molecule antagonists of the androgen receptor (AR) signaling pathway using the MDA cell line - cell viability counter screen (AID 743041; also: nearly all actives have a fitted effect of over 45% in size)
Method in brief: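 Viability read by CellTiter-Fluor fluorescence in the same wells as the antagonist screen, added after 15.5 h of a 16 h, 37C exposure. Human breast carcinoma MDA-kb2 AR-luc cells, compounds co-dosed with agonist R1881.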

[7] = qHTS assay to identify small molecule antagonists of the thyroid receptor (TR) signaling pathway - cell viability counter screen (AID 743064); also: nearly all actives have a fitted effect of over 50% in size; also: potency is read from the fitted curve at half-maximal effect
Method in brief: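 CellTiter-Fluor readout, 30 min at 37 °C/5% CO2, following 23.5 h incubation of GH3.TRE-Luc cells with test compound and 1 nM T3 (final).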

[8] = qHTS assay to identify small molecule antagonists of the thyroid receptor (TR) signaling pathway (AID 743065); also: nearly all actives have a fitted effect of over 55% in size; also: potency is read from the fitted curve at half-maximal effect
Method in brief: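 Antagonism measured as loss of luciferase signal in GH3 cells stably carrying a TRE-luciferase reporter, co-treated with compound and T3 (1 nM final) for 23.5 h at 37 C. Viability was read in the same well by CellTiter-Fluor.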

[9] = tested on: thyroid hormone receptor (rat, GH3 cells); experiment: qHTS assay to identify small molecule agonists of the thyroid receptor (TR) signaling pathway (AID 743066; calls by dose curve)
[10] = target: Estrogen receptor (Homo sapiens) (UniProt P03372); experiment: qHTS assay to identify small molecule antagonists of the estrogen receptor alpha (ER-alpha) signaling pathway (AID 743069; active = well fitted curve in the direction sought with a large enough effect in the signal ratio in the repeat runs, not every such curve was filed as active; the % refers to the signal ratio)
Sequence of Estrogen receptor (Homo sapiens) (P03372 whole entry, looked up): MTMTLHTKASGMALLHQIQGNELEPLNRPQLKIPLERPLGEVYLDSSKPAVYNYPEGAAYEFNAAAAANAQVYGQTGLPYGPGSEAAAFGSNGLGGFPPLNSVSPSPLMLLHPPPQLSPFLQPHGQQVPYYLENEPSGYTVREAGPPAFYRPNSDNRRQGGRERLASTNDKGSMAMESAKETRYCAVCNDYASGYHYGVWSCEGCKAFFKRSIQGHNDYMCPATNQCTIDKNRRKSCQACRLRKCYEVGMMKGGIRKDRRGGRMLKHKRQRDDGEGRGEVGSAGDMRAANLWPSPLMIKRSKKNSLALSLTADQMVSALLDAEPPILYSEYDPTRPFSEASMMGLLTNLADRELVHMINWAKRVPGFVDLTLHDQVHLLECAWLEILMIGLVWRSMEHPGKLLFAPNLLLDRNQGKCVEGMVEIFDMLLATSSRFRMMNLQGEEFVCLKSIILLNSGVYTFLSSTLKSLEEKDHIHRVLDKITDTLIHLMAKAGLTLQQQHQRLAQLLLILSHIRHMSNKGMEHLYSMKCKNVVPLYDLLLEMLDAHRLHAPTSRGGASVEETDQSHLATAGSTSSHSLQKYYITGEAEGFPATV
Method in brief: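 Antagonist mode: compounds in DMSO were co-added with 17beta-estradiol to ER-alpha-bla HEK293 cells (2% charcoal-stripped serum) and left 18 h at 37C. Reporter inhibition was measured as FRET fluorescence after 2 h LiveBLAzer substrate at room temperature.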

[11] = qHTS assay to identify small molecule antagonists of the estrogen receptor alpha (ER-alpha) signaling pathway - cell viability counter screen (AID 743074; calls by dose curve;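 also: HEK293 cells carrying ER-alpha-UAS-bla reporter stimulated with 17beta-estradiol; nearly all actives have a fitted effect of over 45% in size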; also: potency is read from the fitted curve at half-maximal effect)
[12] = target: Estrogen receptor (Homo sapiens) (UniProt P03372); experiment: qHTS assay to identify small molecule agonists of the estrogen receptor alpha (ER-alpha) signaling pathway (AID 743075; calls by dose curve;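 also: HEK293 GripTite cells with ER-alpha and UAS-driven beta-lactamase reporter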)
[13] = target: Estrogen receptor (Homo sapiens) (UniProt P03372); experiment: qHTS assay to identify small molecule agonists of the estrogen receptor alpha (ER-alpha) signaling pathway using the BG1 cell line (AID 743079); also: nearly all actives have a fitted effect of over 20% in size; also: potency is read from the fitted curve at half-maximal effect
[14] = qHTS assay to identify small molecule antagonists of the estrogen receptor alpha (ER-alpha) signaling pathway using the BG1 cell line (AID 743080; calls by dose curve;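 also: BG1 cells stimulated with 17beta-estradiol alongside compound; series mostly up to about 70 µM; nearly all actives have a fitted effect of over 25% in size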)
Method in brief: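 Readout is ONE-Glo luminescence, taken 30 min at room temperature after reagent addition, preceded by a CellTiter-Fluor viability read; BG1-Luc-4E2 cells had received compound and 17beta-estradiol for 21.5 h at 37 C.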

[15] = qHTS assay to identify small molecule antagonists of the estrogen receptor alpha (ER-alpha) signaling pathway using the BG1 cell line - cell viability counter screen (AID 743081);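 also: compound given together with 17beta-estradiol as the ER stimulus; series mostly up to about 70 µM; nearly all actives have a fitted effect of over 45% in size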
[16] = target: Aromatase (Homo sapiens) (UniProt P11511); experiment: qHTS assay to identify aromatase inhibitors (AID 743083); also: series mostly up to about 70 µM; nearly all actives have a fitted effect of over 55% in size
Sequence of Aromatase (Homo sapiens) (P11511 whole entry, looked up): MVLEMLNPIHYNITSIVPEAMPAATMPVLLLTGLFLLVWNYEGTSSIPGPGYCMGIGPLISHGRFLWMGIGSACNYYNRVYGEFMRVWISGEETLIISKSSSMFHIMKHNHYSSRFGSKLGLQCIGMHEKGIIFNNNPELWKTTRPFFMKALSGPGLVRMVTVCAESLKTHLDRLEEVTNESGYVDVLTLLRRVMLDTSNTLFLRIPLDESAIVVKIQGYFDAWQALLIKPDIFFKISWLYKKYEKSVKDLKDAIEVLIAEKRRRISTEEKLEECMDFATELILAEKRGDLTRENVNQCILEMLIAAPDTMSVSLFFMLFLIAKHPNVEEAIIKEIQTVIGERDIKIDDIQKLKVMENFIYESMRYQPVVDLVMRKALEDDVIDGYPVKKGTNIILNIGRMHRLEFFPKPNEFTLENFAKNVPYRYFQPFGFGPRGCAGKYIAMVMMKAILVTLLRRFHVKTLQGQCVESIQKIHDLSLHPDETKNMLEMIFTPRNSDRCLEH

[17] = qHTS assay to identify aromatase inhibitors - cell viability counter screen (AID 743084)

Measured: Potency

COC(C)(C)OC
inactive: all assays above

CCCCCCCCCCCC(=O)OCC(O)CO (configuration not stated)
inactive and 61.1 µM (active): [2] | [4]
inactive: all other assays above

COc1cc(NCc2ccc3nc(N)nc(N)c3c2C)cc(OC)c1OC
active: [2] 133 nM | [3] 150 nM | [4] 0.266 µM | [5] 0.674 µM | [7] 8.41 µM | [8] 0.668 µM | [11] 0.213 µM
inactive: [1] | [6] | [9] | [10] | [12] | [13]

O=C1OC(=O)c2c(Br)c(Br)c(Br)c(Br)c21
not listed: [10] | [12] | [13] | [14] | [16]
inactive: all other assays above

COc1ccc(C)cc1
not listed: [7] | [10] | [12] | [13] | [14]
inactive: all other assays above

CCN(CC)CCNC(=O)c1cc(Cl)c(N)cc1OC
not listed: [7]
inactive: all other assays above

CC[C@H]1OC(=O)[C@H](C)[C@@H](O[C@H]2C[C@@](C)(OC)[C@@H](O)[C@H](C)O2)[C@H](C)[C@@H](O[C@@H]2O[C@H](C)C[C@H](N(C)C)[C@H]2O)[C@](C)(O)C[C@@H](C)CN(C)[C@H](C)[C@@H](O)[C@]1(C)O
active: [2] 3.76 µM and 2.87 µM | [3] 2.11 µM and 1.81 µM | [4] 3.76 µM and 2.56 µM | [7] 29.8 µM and 40.5 µM
not listed: [8]
inactive: all other assays above

ClC1=C(Cl)C1(Cl)Cl
not listed: [8]
inactive: all other assays above

O=C(O)c1ccc(O)cc1O
not listed: [10] | [12] | [13] | [14]
inactive: all other assays above

CC(C)C(=O)OCCOc1ccccc1
not listed: [7]
inactive: all other assays above

CCCCCCOC(=O)CCCCC
not listed: [10] | [12] | [13] | [14]
inactive: all other assays above

CC1CCCO1 (configuration not stated)
not listed: [10] | [12] | [13] | [14]
inactive: all other assays above

CCO[Si](C)(CCCOCC1CO1)OCC (configuration not stated)
active: [2] 13700 nM | [3] 7700 nM | [4] 27.3 µM
not listed: [8] | [17]
inactive: all other assays above

CCCCCCC(CO)CCCC (configuration not stated)
not listed: [10] | [12] | [13] | [14]
inactive: all other assays above

CCCCCCCCCCCCCCCC(=O)OCC
not listed: [7]
inactive: all other assays above

CC[C@H]1OC(=O)[C@H](C)[C@@H](O[C@H]2C[C@@](C)(OC)[C@@H](O)[C@H](C)O2)[C@H](C)[C@@H](O[C@@H]2O[C@H](C)C[C@H](N(C)C)[C@H]2O)[C@](C)(O)C[C@@H](C)C(=O)[C@H](C)[C@@H](O)[C@]1(C)O
not listed: [8] | [10] | [12] | [13] | [14]
inactive: all other assays above

C=CCOC(=O)COCCC(C)C
not listed: [7] | [17]
inactive: all other assays above

CC(=O)NNC(C)=O
not listed: [7]
inactive: all other assays above

O=C(O)c1cccc(Oc2ccccc2)c1
not listed: [7] | [17]
inactive: all other assays above

O=[N+]([O-])c1ccc2ncccc2c1
not listed: [8]
inactive: all other assays above

O=C(c1ccccc1)C1CCC1
not listed: [7]
inactive: all other assays above

CC1C(C)(C)C2=C(C(=O)CCC2)C1(C)C (configuration not stated)
not listed: [7]
inactive: all other assays above

CCCCCC
not listed: [10] | [12] | [13] | [14]
inactive: all other assays above

CCCC(=O)OC(=O)CCC
not listed: [7] | [10] | [11] | [12] | [13] | [14]
inactive: all other assays above

CCOC(=O)C(C)O (configuration not stated)
not listed: [8] | [9] | [15]
inactive: all other assays above

CC(C)c1ccc(C#N)cc1
not listed: [7] | [8]
inactive: all other assays above

O=C(Nc1ccc(C(=O)O)c(O)c1)c1ccccc1
not listed: [8]
inactive: all other assays above

SCCc1cnccn1
not listed: [11] | [12] | [13]
inactive: all other assays above

O=C1NC(=O)c2cccc3cccc1c23
active: [4] 48.6 µM
not listed: [10]
inactive: all other assays above

Cc1ccc(Cl)cc1N
not listed: [10] | [12] | [13] | [14]
inactive: all other assays above

COC(CC(C)CCCC(C)(C)O)OC (configuration not stated)
not listed: [10] | [12] | [13] | [14]
inactive: all other assays above

CCCCCCCCCCCCCOC(=O)CCSCCC(=O)OCCCCCCCCCCCCC
not listed: [10] | [12] | [13] | [14]
inactive: all other assays above

COC(OC)OC
not listed: [7] | [8] | [11]
inactive: all other assays above

Nc1nc(-c2ccc([N+](=O)[O-])cc2)cs1
not listed: [8] | [10] | [12] | [13] | [14]
inactive: all other assays above

CC(C)Cc1ccc(CC(=O)O)cc1
not listed: [10] | [12] | [13] | [14]
inactive: all other assays above

COc1ccc(C2C(=O)c3ccccc3C2=O)cc1
active: [13] 23.7 µM
not listed: [7] | [8]
inactive: all other assays above

CC(CO)(CO)C(=O)O
not listed: [8] | [9]
inactive: all other assays above

CCCCCCCCCCCCCCCCCC(=O)OCC(CC)CCCC (configuration not stated)
not listed: [10] | [11] | [12] | [13] | [14] | [17]
inactive: all other assays above
